Screening data from PubChem BioAssay.
Vif-A3G inh: qHTS for Inhibitors of Vif-A3G Interactions: qHTS | HeLa A3G-eYFP + Vif (tagged APOBEC3G with the HIV-1 protein that degrades it), YFP fluorescence, overnight | Potency, µM (titrated, usually from 46.1 µM), for inactives: at the top dose activity, negative = active, usual class: inhibitors | 410,000 tested, 0.076% active; note: % is set by controls: 0 for no effect and ±100 for the full control effect; nearly all actives have a fitted effect of over 60% in size
Target sequence (Q9HC16 whole entry, looked up): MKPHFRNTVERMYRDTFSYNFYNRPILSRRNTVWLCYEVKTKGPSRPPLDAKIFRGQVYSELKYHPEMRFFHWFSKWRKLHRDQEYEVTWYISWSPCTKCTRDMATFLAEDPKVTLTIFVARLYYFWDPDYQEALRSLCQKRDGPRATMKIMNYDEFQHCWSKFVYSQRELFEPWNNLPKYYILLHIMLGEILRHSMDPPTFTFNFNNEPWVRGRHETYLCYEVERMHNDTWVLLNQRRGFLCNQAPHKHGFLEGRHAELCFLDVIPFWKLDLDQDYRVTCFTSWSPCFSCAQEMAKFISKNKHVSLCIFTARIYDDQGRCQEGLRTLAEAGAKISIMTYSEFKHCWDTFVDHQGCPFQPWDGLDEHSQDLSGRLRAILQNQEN
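Read-out is eYFP fluorescence (Ex 488/Em 500-530) from Vif-expressing HeLa A3G-eYFP cells; more signal means A3G escaped Vif-mediated degradation. Cells plated overnight, compound pinned in, incubated overnight at 37 deg C.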
PINK1 expr mod: A Quantitative High throughput Screen to Identify Chemical Modulators of PINK1 Expression | 410,000 tested, 0.2% active | PINK1 immunofluorescence, high-content cytometry, 24 h | AID 624263, 2012 | Potency, µM (top dose mostly 76.6 µM), for inactives: at the top dose activation (PINK1 increase), hits mostly activators; active = well fitted activation curve with a large enough effect; inconclusive = small, poorly fitted or top-dose-only effect; cell line not stated here; note: % of control where 0% means no effect; nearly all actives have a fitted effect of over 65% in size
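Decision-based qHTS: stable cells, 24 h exposure to five compound concentrations, CCCP as control. Fixed cells stained for PINK1 plus nuclear, mitochondrial and cell markers, cytometer read.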
Vif-APOBEC3F blk: qHTS for Inhibitors of Vif-A3F Interactions: qHTS | HeLa A3F-eYFP + Vif (tagged APOBEC3F with the HIV-1 protein that degrades it), YFP fluorescence increase | Potency, µM (top dose mostly 46.1 µM), without a hit: at the top dose activity, negative = active | 390,000 tested, 0.2% active | AID 602313, 2012; note: % of control where 0% means no effect; nearly all actives have a fitted effect of over 65% in size
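HeLa cells stably expressing Vif plus C-terminally eYFP-tagged A3F were seeded, incubated overnight at 37 deg C, dosed with compound, incubated overnight again at 37 deg C. Yellow fluorescence (Ex 488/Em 500-530) reported blocked Vif-mediated A3F-eYFP degradation.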
Epigenetic derep: Quantitative High-Throughput Screen for Regulators of Epigenetic Control. murine LDR cells, GFP reporter derepression, 30 h. Potency, µM (series often up to 53.9 µM), for inactives: top-dose GFP activation, hits mostly activators. 280,000 tested, 0.2% active. AID 1865, 2009; note: % of control where 0% means no effect; nearly all actives have a fitted effect of over 60% in size
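Murine LDR cells bearing a silenced CMV-driven GFP reporter were exposed to compound for 30 h at 37 C. After PBS washes, GFP-positive cells (20-120 um objects) counted by laser-scanning microplate cytometry.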
* marks the source's active call; other numbers are inactive results; [ ] = another dose, or the depositor's remark. Sampled rows, rich in hits. Any-hit rate of the full collection: about 0.51%. Unless noted, calls come from the whole dose curve; as a rule, active = well fitted curve in the direction sought with a large enough effect; inconclusive = small, poorly fitted or top-dose-only effect, or another doubt; inactive = no such curve, though single readings can be large; an effect the other way counts as inactive or inconclusive. Potency is the fitted concentration of half-maximal effect.

`CC(C)C[C@@H](C=O)NC(=O)[C@H](CC(C)C)NC(=O)[C@H](CC(C)C)NC(=O)OCc1ccccc1` gave Epigenetic derep 1.3µM*.
Screening CCOC(=O)Cn1c(=O)c(-c2cc(Br)ccc2N)nc2ccccc21 returned Vif-A3G inh -23%, PINK1 expr mod inconclusive, Vif-APOBEC3F blk 11µM* and Epigenetic derep inconclusive.
Screening Cc1ncc2c(c1CNC(=O)/C=C/c1cccs1)CCN(C(=O)c1c(C)noc1C)C2 returned PINK1 expr mod 0%.
Cc1ncc2c(c1CNC(=O)c1cncs1)CCN(C(=O)c1csc(-c3cccs3)n1)C2 was read as PINK1 expr mod 1%.
O=C1C[C@H]2C=CCc3cccc(c32)CN1Cc1ccc(Cl)cc1 was read as Vif-A3G inh -9%.
`CCCCCCCCCC[n+]1ccc(/C=C/c2c(C)[nH]c3ccccc23)c2ccccc21` gave Vif-A3G inh 7%.
For O=c1oc2cc(O)ccc2cc1-c1nc(-c2ccc(Cl)c(Cl)c2)cs1 the results were Vif-A3G inh inconclusive, PINK1 expr mod 9%, Vif-APOBEC3F blk inconclusive and Epigenetic derep 7.9µM*.
`O=C1NC(=Nc2ccc(O)cc2)S/C1=C/c1ccco1` gave Vif-A3G inh 11µM*, PINK1 expr mod -1%, Vif-APOBEC3F blk -1% and Epigenetic derep 3%.
For C=C(C)C(=O)Oc1ccc(N2C(=O)CCC2=O)cc1 the results were Vif-A3G inh 0%, PINK1 expr mod 2%, Vif-APOBEC3F blk inconclusive and Epigenetic derep 22µM*.
`CC(=O)NCC(=O)NCC1Cc2cc(C)cc(-c3ccccn3)c2O1` (stereo unspecified) gave PINK1 expr mod 1%.
Screening COC(=O)c1cc(NC(=O)c2cccc(C(F)(F)F)c2)c(=O)oc1C/C=N/OCc1cccc(Cl)c1Cl returned Vif-A3G inh -9%, PINK1 expr mod 22µM*, Vif-APOBEC3F blk inconclusive and Epigenetic derep 2%.
`COc1ccc(N/C=C\C(=O)c2ccc(C)cc2)cc1OC` gave Vif-A3G inh -7%, PINK1 expr mod 9%, Vif-APOBEC3F blk inconclusive and Epigenetic derep 11%.
Screening Cc1ncc(C(O)c2ccc(N(C)C)cc2)n1Cc1ccccc1 (stereo unspecified) returned Vif-A3G inh 0%, PINK1 expr mod 0% and Vif-APOBEC3F blk -6%.
Screening Cc1ccc(Nc2nc3ccccc3c(=O)s2)cc1C returned Vif-A3G inh 2%, PINK1 expr mod 2%, Vif-APOBEC3F blk 2% and Epigenetic derep 6%.
Cc1ccc(NC(=O)c2c(C)nc3sc(C(=O)Nc4ccc(F)cc4)c(N)c3c2-c2ccc(C)o2)c(C)c1 was read as Vif-A3G inh inconclusive, PINK1 expr mod 0%, Vif-APOBEC3F blk inconclusive and Epigenetic derep 22µM*.
COc1ccc([C@H]2CC(=O)C=C(c3ccc(NC(C)=O)cc3)C2)cc1OC was read as Vif-A3G inh -4%, PINK1 expr mod 1% and Vif-APOBEC3F blk 3%.
Screening COCC(C)N=C1NN=C(c2cc(C)n(Cc3ccccc3Cl)c2C)CS1 (stereo unspecified) returned Vif-A3G inh -1%, PINK1 expr mod 35µM*, Vif-APOBEC3F blk 4% and Epigenetic derep -2%.
For COc1ccccc1C(=O)N[C@@H]1c2ccccc2C2(CCN(Cc3ccc4c(c3)OCO4)CC2)[C@H]1O the results were PINK1 expr mod 0%.
For CC(C)(C)n1ncc2c(=O)n(Cc3c(F)ccc(Cl)c3Cl)cnc21 the results were Vif-A3G inh 1%.
CCOC1=C/C(=C/c2c(N)n3nc(-c4ccccc4)sc3nc2=O)C=CC1=O was read as Vif-A3G inh -16%, PINK1 expr mod -4%, Vif-APOBEC3F blk 8.9µM* and Epigenetic derep 2%.
For CCCCOc1ccc(-c2cc(C(F)(F)F)c(C#N)c(SCC(=O)O)n2)cc1 the results were Vif-A3G inh -9%, PINK1 expr mod inconclusive, Vif-APOBEC3F blk 11µM* and Epigenetic derep 25µM*.
Cc1oc(-c2cccc(NC(=O)C3CCCN(C)C3)c2)nc1CNC(=O)c1coc2c1C(=O)CCC2 (stereo unspecified) was read as PINK1 expr mod 1%.
`CCc1ccc2nc(SCC(=O)N3CC(=O)Nc4ccccc43)c(C#N)cc2c1` gave Vif-A3G inh inconclusive, PINK1 expr mod 1%, Vif-APOBEC3F blk inconclusive and Epigenetic derep 18µM*.
